Results filed as inconclusive are left out. The source made the active and inactive calls. Unless noted, calls come from the whole dose curve; as a rule, active = well fitted curve in the direction sought with a large enough effect in the repeat runs; inconclusive = weak or mixed curves; inactive = no such curve, though single readings can be large; an effect the other way counts as inactive or inconclusive.
Key:
[1] = target: Progesterone receptor (Homo sapiens) (UniProt P06401); assay: qHTS assay to identify small molecule agonists of the progesterone receptor (PR) signaling pathway (AID 1346784; calls by dose curve; note: nearly all actives have a fitted effect of over 30% in size; note: potency is the fitted concentration of half-maximal effect)
Procedure, shortened: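 Agonist mode, quantitative HTS format in a HEK 293T line expressing a UAS-controlled beta-lactamase reporter; 16 hr compound exposure at 37C in 2% charcoal-stripped FBS, then LiveBLAzer B/G FRET fluorescence.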

[2] = qHTS assay to identify small molecule antagonists of the progesterone receptor (PR) signaling pathway - cell viability counter screen (AID 1346798); note: nearly all actives have a fitted effect of over 50% in size; note: potency is the fitted concentration of half-maximal effect
Procedure, shortened: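 Same-well multiplex: after 16 hr at 37C with compound and R5020 stimulation, HEK293T cells carrying a UAS-bla reporter received LiveBLAzer substrate (2 hr RT), then CellTiter-Glo (30 min RT) for luminescent viability.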

[3] = qHTS assay to identify small molecule agonists of the progesterone receptor (PR) signaling pathway - cell viability counter screen (AID 1346799; calls by dose curve; note: nearly all actives have a fitted effect of over 45% in size; note: potency is the fitted concentration of half-maximal effect)
Procedure, shortened: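 Counter screen for cytotoxicity: compound-treated PR-UAS-bla HEK293T cells (16 hr, 37C, 5% CO2) were assayed with CellTiter-Glo, luminescence measured after 30 min at room temperature.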

[4] = qHTS assay to identify small molecule antagonists of the TGF-beta/Smad signaling pathway - cell viability counter screen (AID 1346824); note: nearly all actives have a fitted effect of over 50% in size
Procedure, shortened: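 Cytotoxicity counter-screen run in the same wells as the beta-lactamase Smad reporter read: CellTiter-Glo luminescence after 30 min at room temperature. HEK 293T SBE-bla cells had 5 hr compound exposure at 37 C with TGF-beta1 (0.25 ng/mL stock).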

[5] = qHTS assay to identify small molecule agonists of the TGF-beta/Smad signaling pathway (AID 1346859; active = well fitted activation curve with a large enough effect in the signal ratio in the repeat runs, not every such curve was filed as active; the % refers to the signal ratio; note: series mostly up to about 77 µM)
Procedure, shortened: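 Smad-responsive beta-lactamase reporter cells (HEK 293T) received compounds from DMSO stocks after overnight attachment, were incubated 5 hr, then treated 2 hr with FRET substrate before dual-emission fluorescence measurement (405 nm excitation).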

[6] = target: Thyrotropin-releasing hormone receptor (Homo sapiens) (UniProt P34981); assay: qHTS assay to identify small molecule antagonists of the thyrotropin-releasing hormone receptor (TRHR) signaling pathway (AID 1346877; active = well fitted inhibition curve with a large enough effect in the repeat runs, not every such curve was filed as active; note: series mostly up to about 51 µM)
Procedure, shortened: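 Overnight-plated (18 h, 37 °C) HEK293 cells expressing TRHR were dye-loaded 2 h, treated with compound, then stimulated with TRH at 1 nM final. Fluorescence intensity was captured every second for 3 min.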

[7] = target: Thyrotropin-releasing hormone receptor (Homo sapiens) (UniProt P34981); assay: qHTS assay to identify small molecule agonists of the thyrotropin-releasing hormone receptor (TRHR) signaling pathway (AID 1346891; calls by dose curve;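 note: HEK293 cells expressing TRHR with calcium dye readout; series mostly up to about 58 µM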)
Procedure, shortened: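 Agonist-mode calcium mobilisation screen: TRHR-transfected HEK293 cells cultured overnight (18 h), dye-loaded for 2 h at 37 °C, exposed to compounds, and monitored by fluorescence for 3 min.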

[8] = Human pregnane X receptor (PXR) small molecule agonists, qHTS cell viability counter screen (AID 1346977); note: nearly all actives have a fitted effect of over 50% in size; note: potency is the fitted concentration of half-maximal effect
Procedure, shortened: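 Measures live-cell protease fluorescence (CellTiter-Fluor) in PXR-Luc HepG2 cells treated 24hr with compounds at 37C. Cells had 5hr to attach before pin transfer of DMSO solutions.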

[9] = qHTS assay to identify small molecule agonists of the TGF-beta/Smad signaling pathway - cell viability counter screen (AID 1346829); note: top concentration of the series differs between compounds; nearly all actives have a fitted effect of over 45% in size
Procedure, shortened: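 CellTiter-Glo luminescence readout; SBE-bla HEK 293T cells, overnight plating, compound 5 hr at 37 C/5% CO2, then bla substrate 2 hr RT, then CellTiter-Glo 30 min RT.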

Measured: Potency

Progesterone receptor (Homo sapiens), sequence (P06401 whole entry, looked up): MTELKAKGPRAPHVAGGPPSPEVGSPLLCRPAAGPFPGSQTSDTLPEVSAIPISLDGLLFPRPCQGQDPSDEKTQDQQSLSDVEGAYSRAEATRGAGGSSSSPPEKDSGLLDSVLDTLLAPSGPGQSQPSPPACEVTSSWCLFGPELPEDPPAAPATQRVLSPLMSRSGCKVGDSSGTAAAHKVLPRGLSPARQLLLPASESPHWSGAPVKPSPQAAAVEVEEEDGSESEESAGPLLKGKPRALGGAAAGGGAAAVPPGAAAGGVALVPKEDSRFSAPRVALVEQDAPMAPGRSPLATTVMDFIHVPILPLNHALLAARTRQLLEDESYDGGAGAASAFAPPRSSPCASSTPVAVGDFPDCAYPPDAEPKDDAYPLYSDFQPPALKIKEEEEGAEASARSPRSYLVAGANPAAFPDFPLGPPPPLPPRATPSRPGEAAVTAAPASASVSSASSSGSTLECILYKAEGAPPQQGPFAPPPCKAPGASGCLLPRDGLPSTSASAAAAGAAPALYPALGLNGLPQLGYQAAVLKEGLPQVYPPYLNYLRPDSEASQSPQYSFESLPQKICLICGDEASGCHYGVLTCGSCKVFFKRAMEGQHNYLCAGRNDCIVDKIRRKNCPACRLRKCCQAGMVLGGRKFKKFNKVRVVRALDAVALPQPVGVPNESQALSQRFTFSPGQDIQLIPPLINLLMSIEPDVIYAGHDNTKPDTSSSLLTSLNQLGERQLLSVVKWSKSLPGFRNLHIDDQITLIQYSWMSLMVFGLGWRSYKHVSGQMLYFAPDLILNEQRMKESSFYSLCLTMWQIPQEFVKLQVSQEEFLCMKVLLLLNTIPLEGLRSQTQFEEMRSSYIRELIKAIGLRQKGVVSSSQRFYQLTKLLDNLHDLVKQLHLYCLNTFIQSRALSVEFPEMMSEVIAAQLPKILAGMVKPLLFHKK
Thyrotropin-releasing hormone receptor (Homo sapiens), sequence (P34981 whole entry, looked up): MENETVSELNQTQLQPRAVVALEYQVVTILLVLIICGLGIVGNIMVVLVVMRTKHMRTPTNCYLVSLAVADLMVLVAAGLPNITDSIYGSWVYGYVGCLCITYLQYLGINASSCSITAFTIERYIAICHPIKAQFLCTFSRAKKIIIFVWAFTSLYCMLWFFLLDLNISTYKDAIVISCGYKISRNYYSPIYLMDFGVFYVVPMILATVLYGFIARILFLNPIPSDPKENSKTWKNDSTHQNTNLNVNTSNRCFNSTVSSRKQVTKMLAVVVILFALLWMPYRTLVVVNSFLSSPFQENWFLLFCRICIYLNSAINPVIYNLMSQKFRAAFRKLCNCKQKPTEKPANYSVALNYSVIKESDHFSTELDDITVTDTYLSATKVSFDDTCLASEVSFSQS

CC(C)(CO)[N+](=O)[O-]
not listed: [9]
inactive: all other assays above

CCCCc1nc2cccnc2n1Cc1ccc(-c2ccccc2-c2nnn[nH]2)cc1
not listed: [5] | [7]
inactive: all other assays above

CC(=O)[O][Al]
not listed: [6] | [7]
inactive: all other assays above

O=C(Nc1ccc(S(=O)(=O)N2CCOCC2)cc1)c1cc(Cl)ccc1NS(=O)(=O)c1ccc(Cl)s1
not listed: [5] | [7] | [8]
inactive: all other assays above

Nc1cccc([N+](=O)[O-])c1
not listed: [7] | [9]
inactive: all other assays above

CCCCC(CC)COC(=O)CCCCCCCCC(=O)OCC(CC)CCCC (stereo not given)
not listed: [5]
inactive: all other assays above

Nc1ncn([C@H]2C[C@H](O)[C@@H](CO)O2)c(=O)n1
not listed: [6] | [9]
inactive: all other assays above

CCCCCCOC(=O)NC(=N)c1ccc(NCc2nc3cc(C(=O)N(CCC(=O)OCC)c4ccccn4)ccc3n2C)cc1
active: [2] 21.1 µM | [3] 18.8 µM
inactive: [1] | [6] | [7]

Nc1ccc(S(=O)(=O)Nc2ccccc2)cc1
not listed: [7] | [9]
inactive: all other assays above

NCCCN1CCOCC1
not listed: [5]
inactive: all other assays above

CCCCC(CC)COC(=O)COc1ccc(Cl)cc1Cl (stereo not given)
not listed: [7] | [9]
inactive: all other assays above

CCOC(=O)COC(=O)c1cc(Oc2ccc(C(F)(F)F)cc2Cl)ccc1[N+](=O)[O-]
not listed: [5] | [6] | [7]
inactive: all other assays above

CC/C=C\CCOC(=O)CC
not listed: [6]
inactive: all other assays above

CCCNCC(O)COc1ccccc1C(=O)CCc1ccccc1 (stereo not given)
active: [8] 29.8 µM
not listed: [3]
inactive: all other assays above

CCn1cc(C(=O)O)c(=O)c2cnc(N3CCNCC3)nc21
not listed: [5] | [6]
inactive: all other assays above

CNCCCN1c2ccccc2CCc2ccccc21
inactive: [1] | [4] | [9] | [5]
active: [2] 18.8 µM | [3] 21.1 µM | [8] 23.7 µM

CCOc1ccc(N)c([N+](=O)[O-])c1
not listed: [6] | [9]
inactive: all other assays above

COc1cc(Cl)c(OC)cc1N
not listed: [6] | [7]
inactive: all other assays above

CCOCC(O)COc1ccc(NC(=O)CC[S+](C)C)cc1 (stereo not given)
not listed: [5]
inactive: all other assays above

CC(C)(C)OCC1CO1 (stereo not given)
not listed: [9]
inactive: all other assays above

CCO[Si](CCCCl)(OCC)OCC
not listed: [2] | [3]
inactive: all other assays above

CCc1cc(C2=C(C(=O)O)N(c3ccccc3C(F)(F)F)S(=O)(=O)c3ccccc32)cc2c1OCO2
not listed: [2] | [3] | [8]
inactive: all other assays above

c1ccc(-c2ccccn2)nc1
not listed: [3] | [9]
inactive: all other assays above

Cc1oc(-c2ccccc2)nc1CCOc1cccc2c1ccn2CCC(=O)O
inactive: [1] | [4] | [9]

Nc1ccccc1S(=O)(=O)c1ccccc1
not listed: [3] | [7]
inactive: all other assays above

CCCCCCCCCCCCCCOS(=O)(=O)O
active: [3] 30.6 µM
not listed: [2] | [6]
inactive: all other assays above

c1ccc(C(O[C@H]2CCCN(CCc3ccc4c(c3)OCO4)C2)c2ccccc2)cc1
not listed: [3] | [5] | [8]
inactive: all other assays above

O=S(c1cc(Cl)cc(Cl)c1O)c1cc(Cl)cc(Cl)c1O
not listed: [2]
inactive: all other assays above

O=C(O)CC(=O)C(=O)O
not listed: [2] | [6] | [7]
inactive: all other assays above

Cc1nn(C)c(Oc2ccccc2)c1/C=N/OCc1ccc(C(=O)OC(C)(C)C)cc1
active: [8] 0.0863 µM
not listed: [3]
inactive: all other assays above

Nc1ccc([N+](=O)[O-])c(C(F)(F)F)c1
not listed: [3] | [6]
inactive: all other assays above

O=C(OCCc1ccccc1)c1ccccc1
not listed: [3] | [6] | [7]
inactive: all other assays above

OCCNCc1ccccc1
not listed: [2] | [7] | [9]
inactive: all other assays above

COc1cc2nc(N3CCN(C(=O)C4COc5ccccc5O4)CC3)nc(N)c2cc1OC (stereo not given)
inactive: [1] | [3] | [4] | [9] | [5]
active: [8] 26.6 µM

COc1ccc(C(=O)c2ccc(OC)cc2O)c(O)c1
not listed: [3] | [7]
inactive: all other assays above

COc1cc2nc(Cl)nc(N)c2cc1OC
not listed: [3]
inactive: all other assays above

COc1ccc(-c2nc3ccc(C4=NNC(=O)CC4C)cc3[nH]2)cc1 (stereo not given)
not listed: [2] | [3] | [7]
inactive: all other assays above

O=C(NCC1CN(c2ccc(N3CCOCC3=O)cc2)C(=O)O1)c1ccc(Cl)s1 (stereo not given)
not listed: [3] | [9]
inactive: all other assays above

O=C(Nc1ccccc1)c1ccccc1O
not listed: [3] | [4] | [8]
inactive: all other assays above

Cc1c(N)cccc1[N+](=O)[O-]
inactive: [1] | [2] | [4] | [9] | [8]

CC(=O)c1ccc2c(c1)N(CCCN(C)C)c1ccccc1S2
inactive: [1] | [3] | [4] | [9]

COS(=O)(=O)C(F)(F)F
not listed: [2] | [3]
inactive: all other assays above

CC(=O)OC[C@H]1O[C@@H](n2ncc(=O)[nH]c2=O)[C@H](OC(C)=O)[C@@H]1OC(C)=O
active: [2] 2.37 µM
not listed: [3] | [7]
inactive: all other assays above

Nc1cc(C(=O)O)c(O)c(S(=O)(=O)O)c1
not listed: [3]
inactive: all other assays above

CN(C)CCCN1c2ccccc2Sc2ccccc21
active: [8] 23.7 µM
not listed: [2] | [3]
inactive: all other assays above

CN(C)c1ccc(CCO)cc1
inactive: [1] | [3] | [4] | [9] | [5]

O[C@@H](COc1cccc2ncccc12)CN1CCN(C2c3ccccc3[C@@H]3[C@H](c4ccccc42)C3(F)F)CC1 (stereo not given in full)
active: [8] 23.7 µM
not listed: [3]
inactive: all other assays above

CC(C)Nc1ccc(NC(C)C)c2c1C(=O)c1ccccc1C2=O
active: [8] 14.2 µM
inactive: [1] | [3] | [9] | [5]

Cn1c(=O)cc(Oc2ccc(F)cc2F)c2cnc(NCC(C)(C)O)nc21
inactive: [1] | [4] | [9] | [5] | [8]

S=C([S-])NCCNC(=S)[S-].[Mn+2]
inactive: [1] | [4] | [9] | [5] | [8]

Cc1cc(N)c2cc(NC(=O)Nc3ccc4nc(C)cc(N)c4c3)ccc2n1
not listed: [2] | [3]
inactive: all other assays above

C[C@H]1C[C@H]2[C@@H]3CCC4=CC(=O)C=C[C@]4(C)[C@@]3(Cl)[C@@H](O)C[C@]2(C)[C@@]1(O)C(=O)CO
inactive: [2] | [4] | [9] | [7] | [8]
active: [1] 23.7 nM

O=C(c1ccc(F)cc1)C1CCN(CCn2c(=S)[nH]c3ccccc3c2=O)CC1
not listed: [2] | [5] | [7]
inactive: all other assays above

C[C@@H]1C[C@H]2O[C@@]3(O[C@@H]2C(C)(C)O)[C@H](O)[C@@]2(C)[C@@H]4CC[C@H]5C(C)(C)[C@@H](O[C@@H]6OC[C@@H](O)[C@H](O)[C@H]6O)CC[C@@]56C[C@@]46CC[C@]2(C)[C@@H]13
not listed: [3]
inactive: all other assays above
